Values without a mark were called inactive. Inconclusive results are not listed. A call without a number means that no potency is given here. The source made the active and inactive calls. Unless noted, the call rests on the fitted dose curve.
Assays:
[1] = qHTS assay to identify small molecule antagonists of the sonic hedgehog signaling (Shh) pathway (AID 1259369); further: nearly all actives have a fitted effect of over 45% in size; further: potency means the concentration at half of the fitted maximal effect
Procedure, shortened: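 For antagonist detection, the reporter line received test compounds together with conditioned medium, incubated 24hr at 37 C, 5% CO2, then luminescence was recorded following 30min room-temperature luciferase reagent incubation.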

[2] = biological target: Estrogen receptor beta (Homo sapiens) (UniProt Q92731); experiment: qHTS assay to identify small molecule agonists of the estrogen receptor beta (ER-beta) signaling pathway (AID 1259377; active means well fitted activation curve with a large enough effect in the signal ratio in the repeat runs, not every such curve was filed as active; the % refers to the signal ratio)
Sequence of Estrogen receptor beta (Homo sapiens) (Q92731 whole entry, looked up): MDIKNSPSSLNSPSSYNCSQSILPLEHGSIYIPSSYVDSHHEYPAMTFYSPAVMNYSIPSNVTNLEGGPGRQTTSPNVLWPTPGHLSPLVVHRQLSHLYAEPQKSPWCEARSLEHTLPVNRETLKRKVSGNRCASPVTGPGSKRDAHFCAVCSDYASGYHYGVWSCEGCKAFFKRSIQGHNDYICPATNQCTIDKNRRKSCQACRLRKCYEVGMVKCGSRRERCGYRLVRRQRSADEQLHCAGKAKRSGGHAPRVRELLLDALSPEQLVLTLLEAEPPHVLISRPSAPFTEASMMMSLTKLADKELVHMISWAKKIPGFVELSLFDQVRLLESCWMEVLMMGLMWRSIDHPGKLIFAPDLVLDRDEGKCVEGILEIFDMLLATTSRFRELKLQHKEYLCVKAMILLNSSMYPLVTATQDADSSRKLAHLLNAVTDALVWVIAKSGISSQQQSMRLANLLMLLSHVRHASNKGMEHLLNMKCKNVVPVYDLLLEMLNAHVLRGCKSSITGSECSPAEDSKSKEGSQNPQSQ
Procedure, shortened: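 Reporter cells (HEK293T, ER-beta-UAS-bla) receive compounds or DMSO after a 6 hr pre-incubation. They then incubate 16 hr at 37C/5% CO2, and fluorescence from LiveBLAzer B/G substrate is measured after 2 hours at room temperature.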

[3] = biological target: Estrogen receptor beta (Homo sapiens) (UniProt Q92731); experiment: qHTS assay to identify small molecule antagonists of the estrogen receptor beta (ER-beta) signaling pathway (AID 1259378; active means well fitted inhibition curve with a large enough effect in the signal ratio in the repeat runs, not every such curve was filed as active; the % refers to the signal ratio)
Procedure, shortened: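 Antagonist mode: compounds added to beta-lactamase reporter HEK293T ER-beta-UAS cells stimulated with E2 (1nM final), 16 hr at 37C. LiveBLAzer B/G FRET substrate, 2 hours room temperature, fluorescence read-out.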

[4] = qHTS assay to identify small molecule agonists of the androgen receptor (AR) signaling pathway in the presence of an antagonist - cell viability counter screen (AID 1259379; active means well fitted curve in the direction sought with a large enough effect in the repeat runs; an effect the other way counts as inactive or inconclusive;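 further: MDA-kb2 human breast cancer cells carrying an MMTV luciferase reporter; series mostly up to about 92 µM; nearly all actives have a fitted effect of over 25% in size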)
Procedure, shortened: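 Seed MDA-kb2 at 3,000 cells/well; incubate 5 hr, 37C, 0% CO2. Add nilutamide to 3.0uM final, then pin compounds at 15 concentrations. Incubate 16 hr. Add CellTiter-Fluor at 15 hr, read fluorescence after 1 hr.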

[5] = qHTS assay to identify small molecule agonists of the estrogen receptor beta (ER-beta) signaling pathway - cell viability counter screen (AID 1259380; active means well fitted curve in the direction sought with a large enough effect in the repeat runs; an effect the other way counts as inactive or inconclusive; further: nearly all actives have a fitted effect of over 30% in size)
Procedure, shortened: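 CellTiter-Glo read, 30 min RT, same wells as bla assay; cells ER-beta-UAS-bla HEK293T; 16 hr compound, 37C; medium 2% charcoal-stripped FBS.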

[6] = qHTS assay to identify small molecule antagonists of the estrogen receptor beta (ER-beta) signaling pathway - cell viability counter screen (AID 1259382; active means well fitted curve in the direction sought with a large enough effect in the repeat runs; an effect the other way counts as inactive or inconclusive;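 further: HEK293T cells carrying ER-beta-UAS-bla reporter stimulated with estradiol; series mostly up to about 92 µM; nearly all actives have a fitted effect of over 55% in size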)
Procedure, shortened: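 In this multiplexed counter screen, cells were seeded at 2,000 per well in medium with 2% charcoal-stripped FBS and incubated 6 hr before compound and 1nM final E2 were added. Sixteen hours later, ATP-based luminescence reported viability.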

[7] = biological target: Estrogen receptor (Homo sapiens) (UniProt P03372); experiment: qHTS assay to identify small molecule agonists of the estrogen receptor alpha (ER-alpha) signaling pathway in the presence of an antagonist (AID 1259383); further: top concentration of the series differs between compounds; nearly all actives have a fitted effect of over 15% in size
Sequence of Estrogen receptor (Homo sapiens) (P03372 whole entry, looked up): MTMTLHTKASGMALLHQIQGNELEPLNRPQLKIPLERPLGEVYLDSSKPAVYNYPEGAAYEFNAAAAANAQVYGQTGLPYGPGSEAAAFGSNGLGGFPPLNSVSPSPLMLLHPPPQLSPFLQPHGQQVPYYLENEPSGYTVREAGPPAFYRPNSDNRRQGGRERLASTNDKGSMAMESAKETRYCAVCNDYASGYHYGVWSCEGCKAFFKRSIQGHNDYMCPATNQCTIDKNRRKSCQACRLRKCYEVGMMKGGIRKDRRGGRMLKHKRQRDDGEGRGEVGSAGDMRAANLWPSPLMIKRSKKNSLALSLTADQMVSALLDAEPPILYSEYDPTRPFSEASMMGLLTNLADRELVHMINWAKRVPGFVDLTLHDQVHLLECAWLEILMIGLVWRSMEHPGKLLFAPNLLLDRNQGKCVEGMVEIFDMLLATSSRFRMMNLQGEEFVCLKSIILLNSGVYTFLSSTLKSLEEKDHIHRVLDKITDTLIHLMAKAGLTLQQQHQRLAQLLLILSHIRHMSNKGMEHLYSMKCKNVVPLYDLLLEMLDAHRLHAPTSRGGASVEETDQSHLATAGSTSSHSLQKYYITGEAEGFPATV
Procedure, shortened: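 Stably transfected VM7Luc4E2 reporter cells, kept 5 days in charcoal-stripped serum, received ICI-182,780 at 10.0nM final before compound addition. Following 22hr incubation at 37C and 5% CO2, luciferase signal was read by luminescence.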

[8] = qHTS assay to identify small molecule agonists or antagonists of the thyroid stimulating hormone receptor (TSHR) signaling pathway - wild type cell line counter screen (AID 1259384)
Procedure, shortened: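 Counter screen in untransfected Hek293: compounds (15-point titration, triplicate) plus phosphodiesterase inhibitor Ro20-1724 added after 18 h plating; 30 min RT. Intracellular cAMP via competitive d2/cryptate immunoassay, 1 h incubation.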

[9] = biological target: Thyrotropin receptor (Homo sapiens) (UniProt P16473); experiment: qHTS assay to identify small molecule antagonists of the thyroid stimulating hormone receptor (TSHR) signaling pathway (AID 1259385); further: nearly all actives have a fitted effect of over 20% in size
Sequence of Thyrotropin receptor (Homo sapiens) (P16473 whole entry, looked up): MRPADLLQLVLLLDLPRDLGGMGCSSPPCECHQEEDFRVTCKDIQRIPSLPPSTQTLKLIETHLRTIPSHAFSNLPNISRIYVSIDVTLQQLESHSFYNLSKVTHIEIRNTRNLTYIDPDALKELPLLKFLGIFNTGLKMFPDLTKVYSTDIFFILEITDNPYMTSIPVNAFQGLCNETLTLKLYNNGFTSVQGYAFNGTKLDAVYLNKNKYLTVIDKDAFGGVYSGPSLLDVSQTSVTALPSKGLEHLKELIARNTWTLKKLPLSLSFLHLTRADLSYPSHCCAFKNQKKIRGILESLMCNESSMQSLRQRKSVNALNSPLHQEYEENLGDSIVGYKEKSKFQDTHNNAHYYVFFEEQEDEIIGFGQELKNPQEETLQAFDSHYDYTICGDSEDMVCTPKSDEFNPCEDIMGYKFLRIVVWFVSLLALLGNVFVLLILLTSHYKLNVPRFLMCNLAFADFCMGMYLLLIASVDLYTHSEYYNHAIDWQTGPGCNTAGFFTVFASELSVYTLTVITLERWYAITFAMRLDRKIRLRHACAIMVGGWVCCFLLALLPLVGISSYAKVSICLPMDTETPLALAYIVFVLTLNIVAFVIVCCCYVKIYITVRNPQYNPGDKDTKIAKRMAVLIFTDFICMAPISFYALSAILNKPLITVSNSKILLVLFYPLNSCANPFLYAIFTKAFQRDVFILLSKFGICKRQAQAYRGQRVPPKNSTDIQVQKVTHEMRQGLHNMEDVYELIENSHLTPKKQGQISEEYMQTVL
Procedure, shortened: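 Antagonist mode: compound-treated TSHR-expressing HEK293 cells were stimulated with 1.5 ng/mL TSH (final) in presence of Ro20-1724 for 30 min at RT. HTRF cAMP detection after 1 h; each compound tested at 15 concentrations, triplicate.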

[10] = biological target: Androgen receptor (Homo sapiens) (UniProt P10275); experiment: qHTS assay to identify small molecule agonists of the androgen receptor (AR) signaling pathway in the presence of an antagonist (AID 1259381); further: nearly all actives have a fitted effect of over 15% in size
Sequence of Androgen receptor (Homo sapiens) (P10275 whole entry, looked up): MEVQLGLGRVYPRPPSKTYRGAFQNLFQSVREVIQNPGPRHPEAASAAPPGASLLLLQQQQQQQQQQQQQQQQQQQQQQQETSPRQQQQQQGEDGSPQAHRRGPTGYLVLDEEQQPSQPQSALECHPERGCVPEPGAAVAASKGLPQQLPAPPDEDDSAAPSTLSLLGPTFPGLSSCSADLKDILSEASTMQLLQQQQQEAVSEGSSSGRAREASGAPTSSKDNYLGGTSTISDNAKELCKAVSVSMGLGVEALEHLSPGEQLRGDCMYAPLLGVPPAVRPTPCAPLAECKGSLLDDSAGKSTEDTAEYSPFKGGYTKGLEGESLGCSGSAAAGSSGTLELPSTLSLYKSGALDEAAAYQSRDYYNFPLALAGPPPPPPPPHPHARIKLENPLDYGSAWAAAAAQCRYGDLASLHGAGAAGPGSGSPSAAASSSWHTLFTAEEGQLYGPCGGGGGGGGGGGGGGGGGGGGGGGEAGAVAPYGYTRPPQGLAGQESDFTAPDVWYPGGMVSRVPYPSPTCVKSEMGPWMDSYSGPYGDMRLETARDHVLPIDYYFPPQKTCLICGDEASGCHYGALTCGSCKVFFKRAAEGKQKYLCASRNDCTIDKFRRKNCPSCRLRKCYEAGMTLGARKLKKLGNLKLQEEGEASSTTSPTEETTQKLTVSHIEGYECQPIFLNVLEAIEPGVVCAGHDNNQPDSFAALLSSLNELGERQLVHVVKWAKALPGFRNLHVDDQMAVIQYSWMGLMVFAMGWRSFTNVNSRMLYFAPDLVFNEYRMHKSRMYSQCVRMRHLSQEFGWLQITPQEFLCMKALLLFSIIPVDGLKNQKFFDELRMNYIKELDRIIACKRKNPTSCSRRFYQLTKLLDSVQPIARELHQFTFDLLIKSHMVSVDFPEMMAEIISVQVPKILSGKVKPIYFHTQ
Procedure, shortened: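 Test compounds at 15 concentrations were incubated for 16hr with MDA-kb2 reporter cells in presence of 3.0uM nilutamide (final). Signal: ONE-Glo luciferase luminescence.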

SMILES: C[C@@H]1CN(c2c(F)c(N)c3c(=O)c(C(=O)O)cn(C4CC4)c3c2F)C[C@H](C)N1
- activity change, negative = inhibition [1]: 23.6% [at 19 µM]
- activation [2]: 3.1% [at 19 µM]
- activity, negative = inhibition [3]: 17% [at 19 µM]
- activity change, negative = cytotoxicity [4]: 2.69% [at 19 µM]
- activity change, negative = cytotoxicity [5]: 6.77% [at 19 µM]
- activity change, negative = cytotoxicity [6]: 5.91% [at 19 µM]
- activation [7]: 0.0574% [at 19 µM]
- cAMP activity change [8]: 4.73% [at 18.9 µM]
- activity change, negative = inhibition [9]: -0.774% [at 19 µM]

SMILES: O=C(Cl)c1cccc([N+](=O)[O-])c1
- Potency [1]: inactive
- outcome [2]: inactive
- Potency [3]: inactive
- Potency [4]: inactive
- Potency [5]: inactive
- outcome [6]: inactive
- Potency [7]: inactive
- outcome [8]: inactive
- Potency [9]: inactive

SMILES: N#Cc1ccc(C(c2ccc(C#N)cc2)n2cncn2)cc1
- Potency [1]: inactive
- outcome [2]: inactive
- Potency [3]: inactive
- Potency [4]: inactive
- Potency [5]: inactive
- Potency [10]: inactive
- Potency [7]: inactive
- outcome [8]: inactive
- Potency [9]: inactive

SMILES: NCCC(O)(P(=O)(O)O)P(=O)(O)O
- Potency [1]: inactive
- outcome [2]: inactive
- Potency [3]: inactive
- Potency [4]: inactive
- Potency [5]: inactive
- outcome [6]: inactive
- outcome [8]: inactive

SMILES: CC(=O)OC1C2(C)CCC(C2)C1(C)C (stereo not given)
- Potency [1]: inactive
- outcome [2]: inactive
- Potency [3]: inactive
- Potency [4]: inactive
- Potency [5]: inactive
- outcome [6]: inactive
- Potency [7]: inactive
- outcome [8]: inactive
- Potency [9]: inactive

SMILES: CC(Oc1c(Cl)cccc1Cl)C1=NCCN1 (stereo not given)
- Potency [1]: 13.3 µM (active)
- outcome [2]: inactive
- Potency [3]: inactive
- Potency [4]: inactive
- Potency [5]: inactive
- Potency [10]: inactive
- outcome [6]: inactive
- outcome [8]: inactive

SMILES: O=C1CCCc2ccccc21
- Potency [1]: inactive
- outcome [2]: inactive
- Potency [3]: inactive
- Potency [4]: inactive
- Potency [5]: inactive
- outcome [6]: inactive
- Potency [7]: inactive
- outcome [8]: inactive
- Potency [9]: inactive

SMILES: Cc1cn([C@@H]2O[C@H](CO)[C@@H](O)[C@@H]2F)c(=O)[nH]c1=O
- Potency [1]: inactive
- outcome [2]: inactive
- Potency [3]: inactive
- Potency [4]: inactive
- Potency [5]: inactive
- outcome [6]: inactive
- outcome [8]: inactive
- Potency [9]: inactive

SMILES: O=[N+]([O-])c1nccn1CO[C@@H](CO)[C@H](O)CO
- Potency [1]: inactive
- outcome [2]: inactive
- Potency [3]: inactive
- Potency [4]: inactive
- Potency [5]: inactive
- outcome [6]: inactive
- outcome [8]: inactive
- Potency [9]: inactive

SMILES: CN1CCN(C2=Nc3ccccc3Oc3ccc(Cl)cc32)CC1
- Potency [1]: 6.68 µM (active)
- outcome [2]: inactive
- Potency [3]: inactive
- Potency [4]: inactive
- Potency [5]: inactive
- outcome [6]: inactive
- Potency [7]: inactive
- outcome [8]: inactive

SMILES: CN(C)Cc1ccccc1
- Potency [1]: inactive
- outcome [2]: inactive
- Potency [3]: inactive
- Potency [4]: inactive
- Potency [5]: inactive
- Potency [10]: inactive
- outcome [6]: inactive
- outcome [8]: inactive
- Potency [9]: inactive

SMILES: Cc1ccsc1C(=CCCN1CCC[C@@H](C(=O)O)C1)c1sccc1C
- Potency [1]: inactive
- outcome [2]: inactive
- Potency [3]: inactive
- Potency [4]: inactive
- Potency [5]: inactive
- Potency [10]: inactive
- outcome [6]: inactive
- Potency [7]: inactive
- outcome [8]: inactive

SMILES: O=CCCc1ccccc1
- Potency [1]: inactive
- outcome [2]: inactive
- Potency [3]: inactive
- Potency [4]: inactive
- Potency [5]: inactive
- outcome [6]: inactive

SMILES: Cc1c(C(=O)NCCO)[n+](=O)c2ccccc2n1[O-]
- Potency [1]: inactive
- outcome [2]: inactive
- Potency [3]: inactive
- Potency [4]: inactive
- Potency [5]: inactive
- Potency [10]: inactive
- outcome [8]: inactive
- Potency [9]: inactive

SMILES: NC(=O)Cc1cccc(C(=O)c2ccccc2)c1N
- Potency [1]: inactive
- outcome [2]: inactive
- Potency [3]: inactive
- Potency [4]: inactive
- Potency [5]: inactive
- outcome [6]: inactive

SMILES: O=c1[nH]cnc2c1ncn2[C@@H]1O[C@H](CO)[C@@H](O)[C@H]1O
- Potency [1]: inactive
- outcome [2]: inactive
- Potency [3]: inactive
- Potency [5]: inactive
- outcome [6]: inactive
- outcome [8]: inactive
- Potency [9]: inactive

SMILES: CN(C)C(=O)NC1(c2ccccc2)CCN(CCC[C@]2(c3ccc(Cl)c(Cl)c3)CCCN(C(=O)c3ccccc3)C2)CC1
- activity change, negative = inhibition [1]: -22.9% [at 19 µM]
- activation [2]: -0.37% [at 19 µM]
- activity, negative = inhibition [3]: -8.74% [at 19 µM]
- activity change, negative = cytotoxicity [4]: -7% [at 19 µM]
- activity change, negative = cytotoxicity [6]: -18% [at 19 µM]
- activation [7]: -0.618% [at 19 µM]
- cAMP activity change [8]: -1.66% [at 18.9 µM]
- activity change, negative = inhibition [9]: -0.429% [at 19 µM]

SMILES: Oc1ccccc1C=NCc1ccccc1
- Potency [1]: inactive
- outcome [2]: inactive
- Potency [3]: inactive
- Potency [4]: inactive
- Potency [5]: inactive
- outcome [8]: inactive

SMILES: CN1CCN(N)CC1
- Potency [1]: inactive
- outcome [2]: inactive
- Potency [3]: inactive
- Potency [5]: inactive
- Potency [10]: inactive
- outcome [6]: inactive
- Potency [7]: inactive
- outcome [8]: inactive

SMILES: O=C1N(c2ccccc2)c2ccccc2C1(Cc1ccncc1)Cc1ccncc1
- Potency [1]: inactive
- outcome [2]: inactive
- Potency [3]: inactive
- Potency [5]: inactive
- Potency [7]: inactive

SMILES: Cc1cc(S(=O)(=O)O)c(N)cc1Cl
- Potency [1]: inactive
- outcome [2]: inactive
- Potency [3]: inactive
- Potency [4]: inactive
- Potency [10]: inactive
- outcome [6]: inactive
- Potency [7]: inactive

SMILES: CC(C)C(=O)OCC(C)(C)C(O)C(C)C (stereo not given)
- Potency [1]: inactive
- outcome [2]: inactive
- Potency [3]: inactive
- Potency [4]: inactive
- outcome [6]: inactive
- Potency [7]: inactive
- outcome [8]: inactive
- Potency [9]: inactive

SMILES: CCN(CC)CC1CCCCN1CC(=O)N1c2ccccc2C(=O)Nc2cccnc21 (stereo not given)
- Potency [1]: inactive
- outcome [2]: inactive
- Potency [3]: inactive
- Potency [4]: inactive
- outcome [6]: inactive
- Potency [7]: inactive
- outcome [8]: inactive
- Potency [9]: inactive

SMILES: C=Cc1ccccc1
- Potency [1]: inactive
- outcome [2]: inactive
- Potency [3]: inactive
- Potency [4]: inactive
- Potency [5]: inactive
- Potency [7]: inactive

Source: PubChem BioAssay (Tox21)
